Test results: PubChem BioAssay (Tox21)
Results filed as inconclusive are left out. Calls of active or inactive are those of the source. Calls follow the shape of the dose curve; as a rule, active = well fitted activation curve with a large enough effect in the signal ratio in the repeat runs (not every such curve was filed as active); inconclusive = weak or mixed curves; inactive = flat fitted curve, though single readings scatter; the % refers to the signal ratio.

Assay: qHTS assay to identify small molecule agonists of H2AX (AID 1224845)
Details: CHO-K1 phospho-H2AX Ser139 HTRF, 3 h; series mostly up to 154 µM
Text: National Center for Advancing Translational Sciences [NCATS]
NIH Chemical Genomics Center [NCGC]
U.S. Environmental Protection Agency [EPA]
National Institutes of Environmental Health Sciences [NIEHS]
National Toxicology Program [NTP]
U.S. Food and Drug Administration [FDA]
HTRF phospho-H2AX (Ser139) assay (Cisbio Bioassays, US) enables the quantitative detection of the histone variant H2AX when phosphorylated on serine 139. When double-stranded DNA breaks, either by ionizing radiation or endogenous physiological processes, H2AX becomes phosphorylated at Ser139. This phospho-Ser139 serves as a sensitive biomarker for the detection of such breaks, localizing the site of DNA repair. So, HTRF phospho-H2AX Ser139 is a pertinent assay to study genome stability, the cell cycle, DNA repair, and it serves as a biomarker for cancer, and to understand aging. Wild type CHO-K1 cells were used to identify the inducers of Phospho-H2AX Ser 139 from the Tox21 10K compound collections.
Tox21 Assay Protocol Summary:
The CHO-K1 cells suspended in culture medium containing 10% FBS were dispensed at 1000 cells/ 3 ul/well in 1536-well white wall/solid bottom plates (Greiner Bio-One North America, NC) using a Multidrop Combi (Thermo Fisher Scientific Inc., Waltham, MA). After the assay plates were incubated at 37C overnight, 23 nl of compounds at 15 concentrations (from 5-48 columns) or positive control (from 1 to 4 columns) were transferred to the assay plates using a Pintool station (Wako, San Diego, CA) into each well resulting in a final DMSO concentration of 0.76%. After 3hr incubation at 37C, 1 uL/well Supplemented Lysis buffer (diluted 100 fold blocking reagent in lysis buffer) (HTRF Phospho-H2A.X (S139) Assay kit from Cisbio US Inc., Bedford, MA) was added using a Flying Reagent Dispenser (FRD) (Aurora Discovery, CA). After 10sec spin at 1000 rpm in a plate centrifuge, the assay plates were incubated at room temperature for 30 min. Then followed by the addition of 1 uL/well detection buffer (containing a mixture of two antibodies, one labeled with cryptate, Anti pH2AX (S139)-K and another labeled with d2, Anti H2AX-d2) using FRD. After incubation at room temperature for 24 hr, the time resolved fluorescence at excitation 320 nm and emissions at 665 nm and 620 nm was measured using an Envision plate reader (PerkinElmer, Waltham, MA).
% is scaled to controls: 0 for no effect and ±100 for the full control effect.

Compound	outcome	activation (H2AX phosphorylation)
C=CCOc1c(Br)cc(C(C)(C)c2cc(Br)c(OCC=C)c(Br)c2)cc1Br	inactive	
CCCCCCCCCCCCC	inactive	
C=COCCOCCOC=C	inactive	
Cc1nc2ccccc2c(=O)o1	inactive	
Cc1ccc(C(=O)C(=O)O)cc1C	inactive	
CNC(=O)C(c1ccccc1)c1ccccc1	inactive	
O=C(O)c1ccccc1C(=O)OCc1ccccc1	inactive	
CCCCCCCCCCCCCC(=O)OC	inactive	
Cn1c(=O)c2c(ncn2CC2OCCO2)n(C)c1=O	inactive	
CCN(CCC#N)c1ccccc1	inactive	
C=CC(C)(O)CC/C=C(\C)CC (stereo not given)	inactive	
CCCCOC(=O)C(C)OC(=O)CCC (stereo not given)	inactive	
CC(=O)OC(C(=O)c1ccccc1)c1ccccc1 (stereo not given)	inactive	
CC(C)c1ccccc1O	inactive	
Cc1cccc(Nc2ccncc2S(=O)(=O)NC(=O)NC(C)C)c1	inactive	
Nc1nc(=O)n([C@@H]2O[C@H](CO)[C@@H](O)[C@@H]2F)cc1I	inactive	
C[CH2][Ge]([Cl])([CH2]C)[CH2]C	inactive	
CCOc1ccc(NC(=O)OC(C)C)cc1OCC	inactive	
CCC(C)N (stereo not given)	inactive	
O=CO		0.0105% [at 14 µM] (inactive)

Compound	outcome	activation (H2AX phosphorylation)
Cc1cccc(NC(=S)N(C)C)c1	inactive	
CC(=O)OC[C@H]1O[C@@H](OC(C)=O)[C@H](OC(C)=O)[C@@H]1OC(C)=O	inactive	
CCCCOC(=O)C(=O)OCCCC	inactive	
O=P(O)(O)OCC(O)CO (stereo not given)	inactive	
CC(C)=CC(C)(C)C	inactive	
CCN(CC)C(=O)C1CN2CCc3cc(OC)c(OC)cc3C2CC1OC(C)=O (stereo not given)	inactive	
Cc1ccc(S(=O)(=O)NC(=O)NC2CCCCCCC2)cc1	inactive	
CCCCC(CC)C(=O)OC(C)C (stereo not given)	inactive	
CC(C)COC(=O)COc1ccc(Cl)cc1Cl	inactive	
CC(C)CCCCCCOC(=O)C1CCCCC1C(=O)OCCCCCCC(C)C (stereo not given)	inactive	
COc1cc2c3cc1Oc1cc(ccc1O)C[C@@H]1c4c(cc(OC)c(O)c4Oc4ccc(cc4)C[C@@H]3N(C)CC2)CC[N+]1(C)C	inactive	
CCCCCCCC/C=C\CCCCCCCC(=O)OC[C@@H](O)[C@H]1OC[C@H](O)[C@H]1O	inactive	
COc1ccc(OC)c(NC(=O)CC(C)=O)c1	inactive	
CCC(C)(C)C1CCC(=O)CC1	inactive	
Cc1nc2n(c(=O)c1CCN1CCC(C(=O)c3ccc(F)cc3)CC1)CCS2	inactive	
CCC(=O)OCCC(C)CCC=C(C)C (stereo not given)	inactive	
Nc1cc(S(=O)(=O)O)ccc1S(=O)(=O)O	inactive	
Nc1cc(C(=O)O)ccc1Cl	inactive	
C[N+](C)(C)CC(O)CCl (stereo not given)	inactive	
C=CCOc1cc(Cl)ccc1C(=O)NCCN(CC)CC	inactive	
